Data as given in PubChem BioAssay (Tox21).
Inconclusive results are not listed. Activity calls are given as the source filed them. Unless noted, the call rests on the fitted dose curve.

Experiments:
[1] = target: Peroxisome proliferator-activated receptor delta (Homo sapiens) (UniProt Q03181); assay: qHTS assay to identify small molecule agonists of the peroxisome proliferator-activated receptor delta (PPARd) signaling pathway (AID 743212)
Outline: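 Tox21 library screened in GeneBLAzer PPARd UAS-bla HEK293H cells. After compound treatment at 37 C, a FRET-based beta-lactamase substrate was applied for 2 h and fluorescence recorded.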

[2] = qHTS assay to identify small molecule antagonists of the peroxisome proliferator-activated receptor delta (PPARd) signaling pathway - cell viability counter screen (AID 743213; active means well fitted curve in the direction sought with a large enough effect in the repeat runs; an effect the other way counts as inactive or inconclusive; further: nearly all actives have a fitted effect of over 50% in size)
Outline: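 HEK293H cells with the PPARd UAS-bla reporter, co-treated 17 h at 37 C with compounds and L165041 (300 nM final), were lysed with CellTiter-Glo. Luminescence indicated viable cell content.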

[3] = target: Peroxisome proliferator-activated receptor delta (Homo sapiens) (UniProt Q03181); assay: qHTS assay to identify small molecule antagonists of the peroxisome proliferator-activated receptor delta (PPARd) signaling pathway (AID 743215; active means well fitted inhibition curve with a large enough effect in the signal ratio in the repeat runs, not every such curve was filed as active; the % refers to the signal ratio;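 further: cells stimulated with agonist L165041 at 300 nM final during compound exposure; series mostly up to about 62 µM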)
Outline: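 Screen format: qHTS, antagonist mode. HEK293H PPARd-bla cells received compound and 300 nM L165041 (final), 17 h, 37 C. Beta-lactamase detected via FRET substrate fluorescence, 2 h, room temperature.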

[4] = qHTS assay to identify small molecule antagonists of the farnesoid-X-receptor (FXR) signaling pathway - cell viability counter screen (AID 743221; active means well fitted cell-killing curve with a large enough effect in the repeat runs, not every such curve was filed as active; further: nearly all actives have a fitted effect of over 50% in size)
Outline: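 Quantitative HTS of the Tox21 10K library run in parallel with the beta-lactamase reporter read. HEK 293T cells carrying a UAS-driven bla reporter got compound and 50 uM CDCA (final) for 16 h; ATP-based luminescence followed.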

[5] = target: Vitamin D3 receptor (Homo sapiens) (UniProt P11473); assay: qHTS assay to identify small molecule agonists of the vitamin D receptor (VDR) signaling pathway (AID 743222)
Outline: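 Using LiveBLAzer B/G FRET detection, agonism was scored in VDR-bla cells exposed overnight (16 h, 37C) to DMSO-dissolved compounds; substrate incubation was 2 h at room temperature.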

[6] = qHTS assay to identify small molecule agonists of the vitamin D receptor (VDR) signaling pathway - cell viability counter screen (AID 743224; active means well fitted curve in the direction sought with a large enough effect in the repeat runs; an effect the other way counts as inactive or inconclusive; further: series mostly up to about 63 µM; nearly all actives have a fitted effect of over 50% in size)
Outline: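 Counter screen for cytotoxicity: VDR-bla cells at 2,000 cells/well, 16 h compound exposure, then CellTiter-Glo luminescence after the beta-lactamase measurement.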

[7] = qHTS assay to identify small molecule antagonists of the vitamin D receptor (VDR) signaling pathway - cell viability counter screen (AID 743225; active means well fitted curve in the direction sought with a large enough effect in the repeat runs; an effect the other way counts as inactive or inconclusive; further: nearly all actives have a fitted effect of over 50% in size)
Outline: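 Cells (VDR-UAS-bla HEK 293T) are plated, rested 4 h at 37C, dosed with compound and 3 nM final 1-alpha,25-dihydroxy vitamin D3, and incubated 16 h. Viability is taken from CellTiter-Glo luminescence in the reporter wells.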

[8] = qHTS assay to identify small molecule agonists of the NFkB signaling pathway - cell viability counter screen (AID 1159515); further: series mostly up to about 61 µM; nearly all actives have a fitted effect of over 55% in size
Outline: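 Counter screen run alongside the NFkB-bla agonist assay: ME-180 reporter cells exposed to compounds for 5 hr, then lysed with CellTiter-Glo in the same wells. Luminescence, read after 30 min, reflects viable cells.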

[9] = qHTS assay to identify small molecule agonists of the endoplasmic reticulum stress response signaling pathway (AID 1159516; active means well fitted activation curve with a large enough effect in the signal ratio in the repeat runs, not every such curve was filed as active; the % refers to the signal ratio)
Outline: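 For this screen, HeLa cells stably carrying beta-lactamase under the ER stress response element received test compounds, positive controls or DMSO for 5 hr at 37 C; B/G FRET substrate was then added and dual-wavelength emission recorded.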

[10] = qHTS assay to identify small molecule agonists of the endoplasmic reticulum stress response signaling pathway - cell viability counter screen (AID 1159517)
Outline: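 In parallel with the ESRE reporter read, cytotoxicity was scored by CellTiter-Glo luminescence (30 min, room temperature) on HeLa ESRE-bla cells dosed for 5 hr.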

[11] = qHTS assay to identify small molecule antagonists of the retinoid-related orphan receptor gamma (ROR-gamma) signaling pathway - cell viability counter screen (AID 1159520; active means well fitted curve in the direction sought with a large enough effect in the repeat runs; an effect the other way counts as inactive or inconclusive; further: nearly all actives have a fitted effect of over 50% in size)
Outline: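 Tet-on ROR gamma CHO cells were given compounds for 2 hr, then doxycycline hyclate at 1 uM final, and incubated 16 hr at 37 C. Viability was measured as ATP content by CellTiter-Glo luminescence.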

[12] = target: Nuclear receptor ROR-gamma (Homo sapiens) (UniProt P51449); assay: qHTS assay to identify small molecule antagonists of the retinoid-related orphan receptor gamma (ROR-gamma) signaling pathway (AID 1159521; active means well fitted curve in the direction sought with a large enough effect in the repeat runs; an effect the other way counts as inactive or inconclusive)
Outline: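 RORγ antagonism is scored from reduced reporter luminescence in Tet-on CHO cells. Induction used 1 uM final doxycycline hyclate for 16 h at 37 C, following a 2 h compound exposure.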

[13] = qHTS assay to identify small molecule agonists of the AP-1 signaling pathway - cell viability counter screen (AID 1159525); further: nearly all actives have a fitted effect of over 55% in size
Outline: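 Same-well cytotoxicity counter screen of the Tox21 10K library in ME-180 cells. The readout is ATP-dependent luminescence after 5 h compound treatment. Data are normalised to DMSO and tetra n-octyl ammonium bromide controls.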

[14] = qHTS assay to identify small molecule agonists of the AP-1 signaling pathway (AID 1159526)
[15] = target: Retinoic acid receptor RXR-alpha (Homo sapiens) (UniProt P19793); assay: qHTS assay to identify small molecule agonists of the RXR signaling pathway (AID 1159527); further: nearly all actives have a fitted effect of over 35% in size
Outline: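 qHTS of the Tox21 10K library in GeneBLAzer RXR-alpha HEK 293T cells carrying a beta-lactamase reporter […]; 16 hr treatment, 9-cis retinoic acid as agonist control, FRET read-out.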

[16] = qHTS assay to identify small molecule agonists of the peroxisome proliferator-activated receptor delta (PPARd) signaling pathway - cell viability counter screen (AID 743211; active means well fitted curve in the direction sought with a large enough effect in the repeat runs; an effect the other way counts as inactive or inconclusive; further: nearly all actives have a fitted effect of over 55% in size)
Outline: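 Viability of GeneBLAzer PPARd UAS-bla HEK293H cells was assessed after 17 h compound incubation at 37C, using CellTiter-Glo reagent added after the reporter read and luminescence recorded 30 min later.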

[17] = qHTS assay to identify small molecule agonists of the farnesoid-X-receptor (FXR) signaling pathway - cell viability counter screen (AID 743218; active means well fitted curve in the direction sought with a large enough effect in the repeat runs; an effect the other way counts as inactive or inconclusive; further: nearly all actives have a fitted effect of over 45% in size)
Outline: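 Same-well cytotoxicity check on FXR-UAS-bla HEK 293T cells: 5 h attachment, 16 h compound at 37 C, CellTiter-Glo luminescence read at room temperature after 30 min.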

[18] = target: Vitamin D3 receptor (Homo sapiens) (UniProt P11473); assay: qHTS assay to identify small molecule antagonists of the vitamin D receptor (VDR) signaling pathway (AID 743223; active means well fitted inhibition curve with a large enough effect in the signal ratio in the repeat runs, not every such curve was filed as active; the % refers to the signal ratio)
Outline: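 Fluorescence from LiveBLAzer B/G FRET substrate, read after 2 h at room temperature, reflects beta-lactamase reporter activity in VDR-bla cells treated 16 h at 37C with compounds and agonist 1alpha,25-dihydroxyvitamin D3 (3 nM final).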

[19] = target: Bile acid receptor (Homo sapiens) (UniProt Q96RI1); assay: qHTS assay to identify small molecule antagonists of the farnesoid-X-receptor (FXR) signaling pathway (AID 743217; active means well fitted inhibition curve with a large enough effect in the signal ratio in the repeat runs, not every such curve was filed as active; the % refers to the signal ratio)
Outline: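 Quantitative HTS, beta-lactamase reporter format: FXR-UAS-bla HEK 293T cells co-treated 16 h at 37 °C with compounds and 50 uM final chenodeoxycholic acid, then read by B/G FRET fluorescence.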

[20] = target: Bile acid receptor (Homo sapiens) (UniProt Q96RI1); assay: qHTS assay to identify small molecule agonists of the farnesoid-X-receptor (FXR) signaling pathway (AID 743220; active means well fitted activation curve with a large enough effect in the signal ratio in the repeat runs, not every such curve was filed as active; the % refers to the signal ratio)
Outline: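 FXR-UAS-bla HEK 293T cells carrying a UAS-driven beta-lactamase reporter were plated for 5 h at 37C/5% CO2, then exposed to DMSO-dissolved Tox21 10K compounds for 16 h at 37C. A LiveBLAzer B/G FRET substrate was loaded for 2 h at room temperature before fluorescence reading.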

Measured: Potency

Sequence of Retinoic acid receptor RXR-alpha (Homo sapiens) (P19793 whole entry, looked up): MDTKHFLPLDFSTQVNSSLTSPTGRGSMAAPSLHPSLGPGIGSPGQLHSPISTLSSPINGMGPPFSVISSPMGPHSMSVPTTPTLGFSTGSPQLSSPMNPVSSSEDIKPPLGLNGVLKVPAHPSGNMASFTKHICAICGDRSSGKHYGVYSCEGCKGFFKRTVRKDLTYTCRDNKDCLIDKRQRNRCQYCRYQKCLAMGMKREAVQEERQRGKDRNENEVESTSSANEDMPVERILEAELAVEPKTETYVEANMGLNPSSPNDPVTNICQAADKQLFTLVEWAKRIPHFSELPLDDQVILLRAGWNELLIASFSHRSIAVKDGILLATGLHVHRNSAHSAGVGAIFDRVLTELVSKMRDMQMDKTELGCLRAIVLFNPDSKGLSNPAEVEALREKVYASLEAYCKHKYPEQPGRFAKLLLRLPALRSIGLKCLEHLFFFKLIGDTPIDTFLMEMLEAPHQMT
Sequence of Peroxisome proliferator-activated receptor delta (Homo sapiens) (Q03181 whole entry, looked up): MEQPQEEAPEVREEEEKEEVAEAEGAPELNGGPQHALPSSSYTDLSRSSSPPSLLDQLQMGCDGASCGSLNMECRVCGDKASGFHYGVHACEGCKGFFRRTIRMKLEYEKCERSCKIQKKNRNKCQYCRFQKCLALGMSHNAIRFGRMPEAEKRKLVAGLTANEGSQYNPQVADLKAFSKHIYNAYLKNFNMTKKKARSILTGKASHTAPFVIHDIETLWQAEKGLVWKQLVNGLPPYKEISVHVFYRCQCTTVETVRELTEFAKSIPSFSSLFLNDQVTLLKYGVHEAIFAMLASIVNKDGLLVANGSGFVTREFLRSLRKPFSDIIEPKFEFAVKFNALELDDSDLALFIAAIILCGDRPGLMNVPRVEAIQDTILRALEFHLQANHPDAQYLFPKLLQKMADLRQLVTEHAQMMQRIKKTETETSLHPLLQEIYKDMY
Sequence of Bile acid receptor (Homo sapiens) (Q96RI1 whole entry, looked up): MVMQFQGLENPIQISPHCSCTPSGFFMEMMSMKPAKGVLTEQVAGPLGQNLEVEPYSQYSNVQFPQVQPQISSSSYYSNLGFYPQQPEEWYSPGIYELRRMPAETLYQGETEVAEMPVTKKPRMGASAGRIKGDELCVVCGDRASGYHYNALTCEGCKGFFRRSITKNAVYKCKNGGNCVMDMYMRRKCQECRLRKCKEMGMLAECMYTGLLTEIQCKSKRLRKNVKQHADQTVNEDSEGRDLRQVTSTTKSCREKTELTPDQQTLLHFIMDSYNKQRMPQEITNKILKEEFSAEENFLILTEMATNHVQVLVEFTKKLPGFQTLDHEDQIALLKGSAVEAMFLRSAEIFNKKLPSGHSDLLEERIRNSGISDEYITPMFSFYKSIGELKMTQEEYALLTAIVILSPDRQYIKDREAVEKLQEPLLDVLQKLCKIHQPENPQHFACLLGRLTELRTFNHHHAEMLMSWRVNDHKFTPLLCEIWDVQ
Sequence of Vitamin D3 receptor (Homo sapiens) (P11473 whole entry, looked up): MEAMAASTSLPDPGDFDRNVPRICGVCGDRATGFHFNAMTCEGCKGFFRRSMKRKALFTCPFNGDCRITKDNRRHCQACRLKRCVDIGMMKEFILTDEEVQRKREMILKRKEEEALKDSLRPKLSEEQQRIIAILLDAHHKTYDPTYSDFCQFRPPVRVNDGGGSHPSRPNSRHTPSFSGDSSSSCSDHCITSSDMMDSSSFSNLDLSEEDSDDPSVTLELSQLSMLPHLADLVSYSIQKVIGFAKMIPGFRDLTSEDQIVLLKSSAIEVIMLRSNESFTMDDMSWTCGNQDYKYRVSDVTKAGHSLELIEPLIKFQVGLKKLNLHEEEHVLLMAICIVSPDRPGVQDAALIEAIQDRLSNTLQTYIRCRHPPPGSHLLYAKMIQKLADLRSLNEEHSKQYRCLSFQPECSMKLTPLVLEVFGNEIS

CCCOC(=O)CC
inactive: [1] | [2] | [3] | [4] | [5] | [6] | [7] | [8] | [9] | [10] | [11] | [12] | [13] | [14] | [15]

C=COCC1CCC(COC=C)CC1 (stereo unspecified)
inactive: [16] | [2] | [4] | [5] | [7] | [8] | [9] | [10] | [11] | [12] | [13] | [14] | [15]

CC(=O)NC(=O)c1ccccc1O
inactive: [1] | [2] | [3] | [4] | [6] | [7] | [8] | [9] | [10] | [11] | [12] | [13] | [14] | [15]

Nc1ccccn1
inactive: [16] | [2] | [4] | [5] | [6] | [7] | [8] | [9] | [10] | [11] | [12] | [13] | [14] | [15]

CC(C)(CCC(=O)O)C(=O)O
inactive: [16] | [2] | [17] | [4] | [18] | [6] | [7] | [8] | [9] | [10] | [11] | [12] | [13] | [14] | [15]

CN(C)[C@@H]1C(=O)C(C(=O)NCN2CCCC2)=C(O)[C@@]2(O)C(=O)C3=C(O)c4c(O)cccc4[C@@](C)(O)C3C[C@@H]12 (stereo partly specified)
inactive: [16] | [2] | [17] | [4] | [5] | [6] | [7] | [8] | [9] | [10] | [11] | [12] | [13] | [14] | [15]

O=S(=O)(O)c1cccc2c(S(=O)(=O)O)cccc12
inactive: [16] | [2] | [4] | [5] | [18] | [6] | [7] | [8] | [9] | [10] | [11] | [12] | [13] | [14] | [15]

CO[C@@]1(NC(=O)CSC[C@@H](N)C(=O)O)C(=O)N2C(C(=O)O)=C(CSc3nnnn3C)CS[C@@H]21
inactive: [16] | [19] | [17] | [20] | [4] | [7] | [8] | [9] | [10] | [11] | [12] | [13] | [14] | [15]

CCN(Cc1ccccc1)c1ccccc1
inactive: [16] | [1] | [3] | [17] | [4] | [6] | [7] | [8] | [9] | [10] | [11] | [12] | [13] | [14] | [15]

CC1=NN(c2cc(S(=O)(=O)O)ccc2Cl)C(=O)C1N=Nc1ccccc1 (stereo unspecified)
inactive: [1] | [2] | [3] | [19] | [17] | [20] | [4] | [5] | [18] | [6] | [7] | [8] | [9] | [10] | [11] | [12] | [13] | [14] | [15]

O=[N+]([O-])c1cncn1CCN1CCOCC1
inactive: [16] | [17] | [4] | [5] | [6] | [7] | [8] | [9] | [10] | [11] | [12] | [13] | [14] | [15]

Cc1c(N)c(=O)n(-c2ccccc2)n1C
inactive: [16] | [17] | [4] | [6] | [7] | [8] | [9] | [10] | [11] | [12] | [13] | [14] | [15]

O=C(CO)[C@@H](O)[C@H](O)[C@H](O)CO
inactive: [16] | [4] | [6] | [7] | [8] | [9] | [10] | [11] | [12] | [13] | [14] | [15]

CC(C(=O)O)c1cccc(Oc2ccccc2)c1 (stereo unspecified)
inactive: [16] | [2] | [17] | [4] | [5] | [7] | [8] | [9] | [10] | [11] | [12] | [13] | [14] | [15]

C[C@@H]1CCC[C@H](C)N1
inactive: [16] | [17] | [4] | [5] | [18] | [6] | [8] | [9] | [10] | [11] | [12] | [13] | [14] | [15]

Nc1c2c(nc3c1CCC3)CCCC2
inactive: [16] | [2] | [19] | [17] | [20] | [4] | [5] | [18] | [7] | [8] | [9] | [10] | [11] | [12] | [13] | [14] | [15]

COCCOC[C@H](CC1(C(=O)NC2CCC(C(=O)O)CC2)CCCC1)C(=O)Oc1ccc2c(c1)CCC2 (stereo partly specified)
inactive: [1] | [2] | [3] | [17] | [4] | [5] | [6] | [7] | [8] | [9] | [10] | [11] | [12] | [13] | [14] | [15]

Cc1ccc(C(=O)Nc2ccc(S(=O)(=O)O)c3cc(S(=O)(=O)O)cc(S(=O)(=O)O)c23)cc1NC(=O)c1cccc(NC(=O)Nc2cccc(C(=O)Nc3cc(C(=O)Nc4ccc(S(=O)(=O)O)c5cc(S(=O)(=O)O)cc(S(=O)(=O)O)c45)ccc3C)c2)c1
inactive: [16] | [1] | [3] | [17] | [4] | [5] | [18] | [6] | [7] | [8] | [9] | [10] | [11] | [12] | [13] | [14] | [15]
